Potency and affinity values are given separately. Active and inactive are the calls of the source.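 How the source made its calls: active means combined score above 52, rewarding potency beyond a set limit and curve height beyond a set limit; inactive means the rest.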
Target: Broad substrate specificity ATP-binding cassette transporter ABCG2 (Homo sapiens) (UniProt Q9UNQ0)
Assay: inhibition of BCRP-mediated JC-1 efflux – Ig-MXP3 cells, flow cytometry, set 2, dose response (AID 504566)
Settings: series mostly up to 50 µM

Broad substrate specificity ATP-binding cassette transporter ABCG2 (Homo sapiens), sequence (Q9UNQ0 whole entry, looked up): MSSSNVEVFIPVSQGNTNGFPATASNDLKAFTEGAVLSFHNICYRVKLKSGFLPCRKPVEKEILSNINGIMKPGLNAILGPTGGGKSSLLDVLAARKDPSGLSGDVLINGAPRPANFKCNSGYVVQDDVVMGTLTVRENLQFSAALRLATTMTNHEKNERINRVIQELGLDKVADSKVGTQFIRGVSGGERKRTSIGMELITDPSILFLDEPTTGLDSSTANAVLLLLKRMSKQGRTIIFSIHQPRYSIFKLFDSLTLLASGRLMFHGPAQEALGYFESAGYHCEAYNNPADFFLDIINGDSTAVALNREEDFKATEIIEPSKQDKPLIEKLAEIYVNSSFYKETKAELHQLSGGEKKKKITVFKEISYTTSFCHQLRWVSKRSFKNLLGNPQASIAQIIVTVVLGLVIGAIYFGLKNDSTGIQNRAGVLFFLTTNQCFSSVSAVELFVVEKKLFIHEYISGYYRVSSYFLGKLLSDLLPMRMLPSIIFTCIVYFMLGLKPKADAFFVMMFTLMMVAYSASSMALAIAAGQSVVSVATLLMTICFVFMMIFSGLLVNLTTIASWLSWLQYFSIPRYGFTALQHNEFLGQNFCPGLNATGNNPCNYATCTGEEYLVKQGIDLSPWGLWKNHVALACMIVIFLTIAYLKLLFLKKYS

outcome, inactive:
O=S(=O)(c1ccccc1)N1CCN(c2cc(-c3ccccc3)nc3cc(-c4cccc(Cl)c4)nn23)CC1
Cc1nc2cc(-c3cccs3)nn2c(N2CCN(C(=O)c3ccco3)CC2)c1C
CC(=O)N1CCN(c2c(C)c(C)nc3cc(-c4ccc(Cl)cc4)nn23)CC1

— PubChem BioAssay AID504566 (NMMLSC, 2011)
